Results taken from PubChem BioAssay.
Activity calls are given as the source filed them. Unless noted, how the calls were made is not given here.

Columns and labels:
[1] = compounds binding Alexa647 anti-His antibody – biochemical, small-molecule microarray, 635 nm fluorescence, artefact control for SMM control protein annotation, primary screen (AID 1128); settings: higher = more signal;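 further: score merges feature fluorescence with signal-to-noise for each printed compound spot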
[2] = tested on: Human papillomavirus type 1a E7 protein (residues 1-88); assay: HPV1a E7 small-molecule binders, primary screen, biochemical, small-molecule microarray, residues 1-88, 635 nm (AID 1129); settings: small-molecule microarray binding, fluorescence 635 nm; higher = more signal
[3] = target: Focal adhesion kinase 1 (Homo sapiens) (UniProt Q05397); assay: PTK2 protein binding on printed compound slides – biochemical, small-molecule microarray, 635/667 nm fluorescence, BSA, DTT, primary screen (AID 1130); settings: 635 nm fluorescence, higher = more signal;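 further: composite of spot emission at 667 nm and signal to noise over triplicate slides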
[4] = tested on: Fibrinogen (Alexa647-labelled); assay: Alexa647-fibrinogen binding to printed small molecules – biochemical, small-molecule microarray, 635/667 nm fluorescence, artefact control for SMM control-protein annotation, profiling panel (AID 1131); settings: fibrinogen-A647 binding fluorescence, higher = more signal;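 further: z-score merges 667 nm fluorescence with per-spot signal-to-noise over triplicate slides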
[5] = target: Follistatin (Homo sapiens) (UniProt P19883); assay: FST protein binding to printed compounds – biochemical, small-molecule microarray, 635/667 nm fluorescence, primary screen (AID 1132); settings: 635 nm fluorescence, higher = more signal
[6] = target: Fibroblast growth factor 2 (Homo sapiens) (UniProt P09038); assay: basic fibroblast growth factor binding to printed compounds – biochemical, small-molecule microarray, 635/667 nm fluorescence, primary screen (AID 1133); settings: FGF2, fluorescence 635/667, higher = more signal
[7] = JC-1 mitochondrial potential readout, lung cancer cells – cell-based, A549, JC-1 fluorescence, basal, 24 h, 100 nL, profiling panel (AID 1138); settings: higher = more signal;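 further: A549 lung adenocarcinoma cells under basal conditions with no added stimulus; test concentration not given here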
[8] = tested on: Lefty1; assay: Lefty1 protein binding to printed compounds – biochemical, small-molecule microarray, 635/667 nm fluorescence, primary screen (AID 1139); settings: fluorescence 635/667, higher = more signal
[9] = tested on: wheat germ agglutinin (Triticum aestivum), Alexa647-labelled; assay: Alexa647-WGA lectin binding to printed small molecules – biochemical, small-molecule microarray, 635/667 nm fluorescence, artefact control for SMM control-protein annotation, profiling panel (AID 1140); settings: WGA-A647 binding, 635 nm fluorescence, higher = more signal;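 further: score merges 667 nm feature emission with signal to noise over triplicate slides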
[10] = target: Luciferin 4-monooxygenase (Photinus pyralis) (UniProt P08659); assay: inhibition of purified Photinus pyralis luciferase – biochemical, luminescence, purified enzyme, 2006 set, primary screen (AID 1141); settings: purified firefly luciferase, SteadyGlo luminescence, 30 min; higher = more signal, called active from +8 up or from −8 down;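 further: cell-free assay with purified firefly luciferase at 100 ng per well in PBS; test concentration not given here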
[11] = tested on: Wnt5a (protein binding on small-molecule microarray); assay: small molecules binding Wnt5a protein – biophysical, small-molecule microarray, 635/667 nm fluorescence, primary screen (AID 1142); settings: 635 nm fluorescence, higher = more signal;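 further: fluorescence read at 667 nm with signal to noise per printed feature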
[12] = ATP-based viability of Huh7 replicon cells – cell-based, CellTiter-Glo luminescence, basal, 48 h, cytotoxicity control for HCV replication inhibitor project, primary screen (AID 1143); settings: higher = more signal, called active from +8 up or from −8 down;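 further: Huh7 hepatoma cells carrying a hepatitis C replication reporter with no stimulus; test concentration not given here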
[13] = Pseudomonas biofilm growth suppression – PAO1 strain, BacTiter-Glo luminescence, LB-PBS, primary screen (AID 1144); settings: P. aeruginosa PAO1 biofilm, 12 h, higher = more signal
[14] = basal CRE-LacZ reporter activity in PC12 – cell-based, unstimulated, primary screen (AID 1145); settings: no forskolin, luminescence, 4.5 h, higher = more signal, called active from +8 up or from −8 down
[15] = forskolin-driven CRE-LacZ activity in PC12 – cell-based, CRE-LacZ reporter, forskolin-stimulated, primary screen (AID 1146); settings: luminescence, 4.5 h, higher = more signal, called active from +8 up or from −8 down;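 further: PC12 cells with 6xCRE LacZ reporter stimulated by forskolin 10 µM; beta-galactosidase reporter signal reflecting CREB driven transcription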
[16] = target: Streptavidin (Streptomyces avidinii) (UniProt P22629); assay: compounds binding control protein streptavidin – biophysical, small-molecule microarray, 635/667 nm fluorescence, artefact control for SMM compound annotation, primary screen (AID 1147); settings: higher = more signal;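 further: signal reflects streptavidin binding to arrayed compounds as a control protein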
[17] = probe aInhba binding on compound microarray – biochemical, small-molecule microarray, 635/667 nm fluorescence, primary screen (AID 1148); settings: higher = more signal;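 further: score merges 667nm spot fluorescence with signal-to-noise for antibody binding to printed compounds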
[18] = target: Torsin-1A (Homo sapiens) (UniProt O14656); assay: TOR1A wild-type binding on microarray – cell lysate, small-molecule microarray, lysate, 635/667 nm, primary screen (AID 1149); settings: COS7 hTOR1A-WT lysate, 635 nm fluorescence, higher = more signal
[19] = target: Torsin-1A (Homo sapiens) (UniProt O14656); assay: torsin A mutant lysate binding on microarrays – cell lysate, small-molecule microarray, COS7 lysate, 635/667 nm fluorescence, primary screen (AID 1150); settings: COS7 hTOR1A mutant lysate, 635 nm fluorescence, higher = more signal;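 further: score pools 667 nm emission and signal to noise measuring lysate protein binding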
[20] = tested on: Sonic hedgehog protein (Shh); assay: Sonic hedgehog microarray binding compounds – biochemical, small-molecule microarray, 635/667 nm fluorescence, primary screen (AID 1151); settings: 635 nm fluorescence, higher = more signal;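 further: Shh protein binding to compounds spotted on small-molecule microarray slides; score combines spot fluorescence intensity with signal-to-noise across triplicate slides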

Focal adhesion kinase 1 (Homo sapiens), sequence (Q05397 whole entry, looked up): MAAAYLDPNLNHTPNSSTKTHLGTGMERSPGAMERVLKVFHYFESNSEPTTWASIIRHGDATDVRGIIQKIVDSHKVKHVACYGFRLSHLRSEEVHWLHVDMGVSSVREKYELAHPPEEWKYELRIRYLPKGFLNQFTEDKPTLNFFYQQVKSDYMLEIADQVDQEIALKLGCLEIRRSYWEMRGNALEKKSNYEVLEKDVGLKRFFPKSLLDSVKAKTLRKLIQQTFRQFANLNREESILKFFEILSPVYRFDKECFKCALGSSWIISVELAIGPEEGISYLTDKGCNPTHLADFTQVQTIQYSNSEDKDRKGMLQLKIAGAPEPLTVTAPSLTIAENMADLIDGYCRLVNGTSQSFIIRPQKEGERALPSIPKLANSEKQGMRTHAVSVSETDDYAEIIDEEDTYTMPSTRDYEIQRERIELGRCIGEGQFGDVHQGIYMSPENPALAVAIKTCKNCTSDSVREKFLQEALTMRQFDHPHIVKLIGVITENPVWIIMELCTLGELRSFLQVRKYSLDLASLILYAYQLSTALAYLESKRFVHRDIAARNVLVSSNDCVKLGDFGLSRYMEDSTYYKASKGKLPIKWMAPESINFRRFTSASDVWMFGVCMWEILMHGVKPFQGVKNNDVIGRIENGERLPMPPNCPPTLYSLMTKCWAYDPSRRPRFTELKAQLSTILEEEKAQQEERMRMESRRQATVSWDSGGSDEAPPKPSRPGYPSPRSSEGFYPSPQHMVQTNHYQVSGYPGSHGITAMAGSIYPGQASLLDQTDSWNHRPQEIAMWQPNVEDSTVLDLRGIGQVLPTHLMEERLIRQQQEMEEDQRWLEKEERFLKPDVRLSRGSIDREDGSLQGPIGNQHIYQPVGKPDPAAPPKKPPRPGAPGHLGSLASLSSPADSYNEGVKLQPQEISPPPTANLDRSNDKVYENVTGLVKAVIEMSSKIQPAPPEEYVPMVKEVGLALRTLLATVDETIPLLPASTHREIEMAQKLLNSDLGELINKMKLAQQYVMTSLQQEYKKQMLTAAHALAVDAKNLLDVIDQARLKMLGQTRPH
Fibroblast growth factor 2 (Homo sapiens), sequence (P09038 whole entry, looked up): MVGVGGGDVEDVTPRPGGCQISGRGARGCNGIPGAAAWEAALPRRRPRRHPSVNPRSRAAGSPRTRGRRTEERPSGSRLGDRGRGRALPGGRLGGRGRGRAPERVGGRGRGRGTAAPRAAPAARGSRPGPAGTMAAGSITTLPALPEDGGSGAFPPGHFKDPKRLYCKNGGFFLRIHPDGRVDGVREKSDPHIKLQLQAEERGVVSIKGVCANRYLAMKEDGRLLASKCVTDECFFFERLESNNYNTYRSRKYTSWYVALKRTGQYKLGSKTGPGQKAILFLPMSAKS
Luciferin 4-monooxygenase (Photinus pyralis), sequence (P08659 whole entry, looked up): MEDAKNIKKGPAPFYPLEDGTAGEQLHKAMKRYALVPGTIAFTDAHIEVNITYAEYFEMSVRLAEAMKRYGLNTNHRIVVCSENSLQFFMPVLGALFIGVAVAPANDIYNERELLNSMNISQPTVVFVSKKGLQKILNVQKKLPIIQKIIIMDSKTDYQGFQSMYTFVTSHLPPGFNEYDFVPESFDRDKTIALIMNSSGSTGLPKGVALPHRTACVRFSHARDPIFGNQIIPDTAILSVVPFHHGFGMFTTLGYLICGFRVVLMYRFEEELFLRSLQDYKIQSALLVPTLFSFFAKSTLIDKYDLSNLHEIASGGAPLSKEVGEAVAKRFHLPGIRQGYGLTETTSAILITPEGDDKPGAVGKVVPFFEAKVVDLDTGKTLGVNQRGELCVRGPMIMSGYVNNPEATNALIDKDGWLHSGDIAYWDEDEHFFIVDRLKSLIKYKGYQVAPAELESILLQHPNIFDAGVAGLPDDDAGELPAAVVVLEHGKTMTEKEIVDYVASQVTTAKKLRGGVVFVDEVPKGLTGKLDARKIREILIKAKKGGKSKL
Follistatin (Homo sapiens), sequence (P19883 whole entry, looked up): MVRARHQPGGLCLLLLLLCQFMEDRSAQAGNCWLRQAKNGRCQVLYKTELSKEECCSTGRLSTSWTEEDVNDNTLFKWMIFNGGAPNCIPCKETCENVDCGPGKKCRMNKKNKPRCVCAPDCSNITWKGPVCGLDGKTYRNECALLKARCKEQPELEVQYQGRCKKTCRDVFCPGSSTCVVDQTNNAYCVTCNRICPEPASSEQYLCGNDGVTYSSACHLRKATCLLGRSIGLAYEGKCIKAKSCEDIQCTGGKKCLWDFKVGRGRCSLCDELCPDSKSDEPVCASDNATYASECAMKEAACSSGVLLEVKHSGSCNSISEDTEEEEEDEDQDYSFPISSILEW
Streptavidin (Streptomyces avidinii), sequence (P22629 whole entry, looked up): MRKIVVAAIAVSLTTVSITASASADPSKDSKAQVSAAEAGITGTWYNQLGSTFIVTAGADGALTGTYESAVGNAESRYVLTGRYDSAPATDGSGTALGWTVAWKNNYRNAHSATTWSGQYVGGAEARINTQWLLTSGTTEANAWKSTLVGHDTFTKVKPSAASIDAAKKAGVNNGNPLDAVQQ
Torsin-1A (Homo sapiens), sequence (O14656 whole entry, looked up): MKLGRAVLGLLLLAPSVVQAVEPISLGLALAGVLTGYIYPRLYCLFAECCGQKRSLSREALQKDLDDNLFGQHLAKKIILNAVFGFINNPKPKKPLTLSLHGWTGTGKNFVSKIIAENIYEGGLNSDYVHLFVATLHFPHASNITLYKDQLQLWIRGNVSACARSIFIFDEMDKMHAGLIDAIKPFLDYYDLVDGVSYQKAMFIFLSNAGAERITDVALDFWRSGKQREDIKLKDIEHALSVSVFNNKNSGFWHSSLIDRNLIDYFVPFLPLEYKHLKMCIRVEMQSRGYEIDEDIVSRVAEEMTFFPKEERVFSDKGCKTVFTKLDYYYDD

SMILES | composite z-score [1] | composite z-score [2] | composite z-score [3] | composite z-score [4] | composite z-score [5] | composite z-score [6] | z-score [7] | composite z-score [8] | composite z-score [9] | z-score [10] | composite z-score [11] | z-score [12] | z-score [13] | z-score [14] | z-score [15] | composite z-score [16] | composite z-score [17] | composite z-score [18] | composite z-score [19] | composite z-score [20]
[N-]=[N+]=NCc1ccccc1C[C@@]1(C(=O)N2CCOCC2)N=C(c2ccc(OCCCO)cc2)O[C@@H]1c1ccccc1 | 3.12 | 1.18 | 0.406 | 0.884 | 0.734 | 0.399 | -0.667 | -0.379 | 0.529 | -0.469 (inactive) | 0.464 | -5.68 (inactive) | -0.244 (inactive) | 0.922 (inactive) | -0.951 (inactive) | 1.35 | 0.0589 | 1.19 | 1.31 | -0.796
O=C1O[C@H](c2ccccc2)[C@H](c2ccccc2)N2[C@H]1[C@@H](C(=O)NC[C@H](O)c1ccccc1)[C@]1(C(=O)Nc3ccc(C#CCCO)cc31)[C@H]2c1ccc(OCCO)cc1 | 1.32 | 1.2 | 0.693 | 0.738 | 0.743 | 0.134 | -0.552 | 0.329 | 1.01 | -2.02 (inactive) | 0.518 | -0.821 (inactive) | -0.626 (inactive) | 0.299 (inactive) | 0.0413 (inactive) | 0.0889 | 0.0464 | 0.13 | 0.38 | 1.76
COc1ccccc1CN1C(=O)c2ccccc2[C@@]2(Cc3ccccc3N(CC(F)(F)F)C2=O)[C@@H]1c1ccc(CO)cc1 | -0.0478 | 0.232 | 0.205 | 0.049 | 0.666 | 0.731 | -0.0896 | 0.292 | -0.0716 | 0.962 (inactive) | 0.0586 | 0.338 (inactive) | 0.126 (inactive) | 1.24 (inactive) | -0.173 (inactive) | 0.276 | 0.173 | -0.116 | -0.33 | 0.53
O=C1O[C@H](c2ccccc2)[C@H](c2ccccc2)N2[C@H]1[C@@H](C(=O)Nc1nc3ccccc3s1)[C@]1(C(=O)Nc3ccc(C#CCCO)cc31)[C@H]2c1ccc(O)cc1 | 0.917 | 1.18 | 0.306 | 0.982 | 1.26 | 0.585 | -2.34 | 1.23 | 1.1 | 0.198 (inactive) | -0.11 | 0.358 (inactive) | -0.911 (inactive) | -0.141 (inactive) | -0.782 (inactive) | 1.09 | -0.176 | 0.232 | 0.7 | 1.36
CCOc1cc(C(O)C2C=CC3C(=O)N(c4ccccc4)C(=O)C3N2Nc2ccc(C#N)cc2)ccc1O (stereo not given) | 1.29 | 0.161 | 0.471 | 0.961 | 0.765 | -0.667 | -0.00105 | 0.113 | 0.961 | -0.519 (inactive) | -0.162 | 0.423 (inactive) | -0.485 (inactive) | -0.525 (inactive) | 0.201 (inactive) | 0.999 | 0.288 | 0.258 | 0.115 | -0.373
NC(=O)N1C(=O)C2C(C1=O)C1C=C(CCCO)C2C(c2cccs2)N1Cc1cccc(OC(F)(F)F)c1 (stereo not given) | 2.83 | 0.416 | 0.192 | 0.692 | 0.82 | -0.0701 | 0.928 | 0.672 | 0.438 | -0.929 (inactive) | -0.0995 | -2.32 (inactive) | 0.818 (inactive) | 0.0704 (inactive) | -0.461 (inactive) | 0.035 | -0.114 | 0.726 | 0.981 | 1.4
COC(=O)[C@@]1(Cc2ccccc2)[C@H]2c3cc(C(=O)N(C)C)n(CCc4ccc(O)c(OC)c4)c3C[C@H]2CN1C(=O)c1ccccc1 | 0.964 | 0.88 | 0.0098 | 0.814 | 0.168 | 0.273 | 0.153 | 0.0511 | 0.0048 | 0.554 (inactive) | 1.01 | 0.394 (inactive) | 0.333 (inactive) | 0.201 (inactive) | 0.334 (inactive) | 0.545 | 1.07 | 0.0405 | 0.212 | -0.0598
CCCCC=C[C@@H](NC(=O)c1ccc(-c2ccccc2)cc1)c1ccccc1 | 0.512 | 1.19 | 0.416 | 0.413 | -0.107 | -0.0601 | -0.428 | -0.217 | 0.535 | 2.01 (inactive) | -0.0312 | -1.76 (inactive) | -0.00961 (inactive) | 0.197 (inactive) | -0.013 (inactive) | 1.18 | 0.319 | 0.58 | 0.871 | -0.181
CCOC(=O)c1ccc(NC(=O)O[C@H]2[C@H](OC(=O)Nc3ccc4c(c3)OCO4)[C@H](OC(=O)Nc3ccc4c(c3)OCO4)[C@@H](OC)O[C@@H]2CO)cc1 | 1.73 | 1.26 | 0.812 | 1.01 | 1.38 | 1.42 | -0.551 | 1.24 | 0.743 | -9.03 (active) | 0.662 | -2.23 (inactive) | 1.55 (inactive) | 0.0918 (inactive) | -0.195 (inactive) | 0.245 | 0.386 | 0.807 | 0.505 | 1.76
